Most compounds without a hit are left out; they make up all but 19% or so of the library.
TDP1 cell CPT – DT40-hTDP1 cell growth loss with CPT | 420,000 compounds, 12% hits | Potency, µM (series often up to 46.2 µM), usual class: inhibitors | chicken DT40 Tdp1-/-;hTDP1 cells + 20 nM CPT, ATP luminescence, 48 h; also: nearly all actives have a fitted effect of over 55% in size
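Chicken DT40 Tdp1-/- cells stably complemented with human TDP1 were seeded at 400 cells/well in medium containing 20 nM camptothecin, exposed to pin-transferred compounds, and grown at 37 °C for at least 48 hr. Viability was read as ATP luminescence.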
ELG1 DNA repair – inhibitors of ELG1-dependent DNA repair in HEK293T cells. HEK293T ELG1-luciferase reporter, luminescence, 16 h; DNA damage induced by 5-fluorouridine. Potency, µM (series often up to 46.1 µM), actives largely listed as inhibitors. 330,000 compounds, 2.3% hits. AID 504467; also: nearly all actives have a fitted effect of over 55% in size
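DMSO vehicle served as the neutral condition. Each well held 2,000 cells given 5-fluorouridine plus compound; after 16 hr at 37 °C/5% CO2, ONE-Glo was added and luciferase measured 30 min later.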
HT1080 IDH1KD tx – kills HT-1080 cells with IDH1 knockdown; 360,000 compounds, 2% hits; Potency, µM (doses to about 46.1 µM), actives largely listed as cytotoxic; HT-1080 IDH1 knockdown viability, ATP luminescence, 48 h
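In this qHTS, HT-1080 cells depleted of IDH1 are exposed for 48 h at 37 °C to compound titrations. Toxicity is scored from CellTiter-Glo luminescence, with DMSO as full viability and medium alone as none.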
IL-1B inflam inh – inflammasome signaling inhibition, IL-1 beta readout. THP-1 LPS/ATP IL-1B secretion, AlphaLISA, 16 h; hits give low values. activity change, % at 57.5 µM. 360,000 compounds, 4.7% hits. AID 743279; in the data active = activity change below about -50%; inconclusive = mostly about -30% to -49%
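THP-1 cells pretreated 1 hr with compounds (up to 57.5 uM final), then stimulated with LPS (250 ng/mL final) plus ATP (1.25 mM final); secreted IL-1B measured by AlphaLISA after 16 hr, decreased signal indicating inhibition.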
HT1080NT lethal – kills 2HG-producing HT-1080-NT fibrosarcoma cells; HT-1080-NT fibrosarcoma viability, CellTiter-Glo ATP luminescence, 48 h; Potency, µM (top dose mostly 46.1 µM), hits mostly cytotoxic; AID 686970; 360,000 compounds, 1.6% hits;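 also: NT is the 2HG producing partner of a matched IDH1 knockdown line; nearly all actives have a fitted effect of over 55% in size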
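750 cells/well, RPMI + 5% FBS; 2 h settle, compound pin-transfer, 48 h at 37 degrees C. CellTiter-Glo 10 min RT, luminescence. Normalized to DMSO and media-only wells.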
TDP1 cell noCPT – qHTS for Inhibitors of human tyrosyl-DNA phosphodiesterase 1 (TDP1): qHTS in cells in absence of CPT. DT40 Tdp1-/- hTDP1 cells, no CPT, ATP luminescence, 48 h. Potency, µM (series often up to 46.2 µM), usual class: inhibitors. 420,000 compounds, 15% hits. AID 686978, 2013; also: nearly all actives have a fitted effect of over 55% in size
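Compound effects on proliferation are scored in DT40 Tdp1-/-;hTDP1 cells in the absence of CPT. ATP levels (CellTiter-Glo luminescence) are recorded after a ≥48 hr, 37 °C incubation.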
Hits are given with their value; 0 = inactive; ? = inconclusive; - = no result given; ! = a repeat was not active; [ ] = another dose, or the depositor's remark. Unless noted, calls follow the shape of the dose curve; as a rule, active = well fitted curve in the direction sought with a large enough effect; inconclusive = small, poorly fitted or top-dose-only effect, or another doubt; inactive = no such curve, though single readings can be large; an effect the other way counts as inactive or inconclusive.

SMILES	TDP1 cell CPT	ELG1 DNA repair	HT1080 IDH1KD tx	IL-1B inflam inh	HT1080NT lethal	TDP1 cell noCPT
Cn1cccc1C(=O)N1CCC[C@@]2(CCN(C(=O)Nc3cccc(F)c3)C2)C1	0	-	-	-	-	0
O=C(Nc1ccccc1N1CCN(C(=O)c2ccccc2)CC1)c1ccc([N+](=O)[O-])o1	21µM	?	16µM	0	?	15µM
Cc1cccc(CCNC(=O)C2CCCN(S(=O)(=O)c3cnc[nH]3)C2)c1 (stereo unspecified)	0	0	0	0	0	0
COc1cc(NC(=O)Nc2ccccc2)c(OC)cc1NC(=O)CN1CCCCC1	?	0	?	0	?	?
COc1cccc(CNC(=O)[C@@H](C)N2C(=O)N3CCc4c([nH]c5ccc(OC)cc45)C3(C)C2=O)c1 (stereo partly specified)	15µM	?	0	0	0	16µM
CCOC(=O)/C=c1\s/c(=C\c2ccc(C(F)(F)F)cc2)c(=O)n1CC(=O)NCc1ccco1	?	?	?	0	0	?
COc1ccc2sc(N(CCCN(C)C)C(=O)c3ccc(S(=O)(=O)N4CCCC4)cc3)nc2c1	0	0	0	?	0	0
CNC(=O)c1ccc(NC(=O)c2ccccc2OCc2c(C)noc2C)cc1	?	-	0	?	0	0
CCc1cccc(C)c1NC(=O)CN1CCN(S(=O)(=O)c2ccc(C(C)(C)C)cc2)CC1	0	?	0	?	?	23µM
Nc1ncc2[nH]c(N)nc2n1	0	-	0	0	0	0
Cc1cc2c(cc1C)N(C(=O)CSc1nncn1C)C(C)(C)c1ssc(=S)c1-2	29.1µM	?	0[9.24 µM]	?	?	?
COC(=O)c1cc(-c2c(-c3cc(OC)c(OC)c(OC)c3)noc2C)cc([N+](=O)[O-])c1	16.4µM	?	0	0	0	16.4µM
O=c1c(C=NCc2cccnc2)c(C(F)(F)F)[nH]n1-c1nc2ccccc2s1	0	0	?	0	0	0
O=S(=O)(c1ccc(F)cc1)N1CCC(n2c(C(F)(F)F)nc3cccnc32)CC1	12µM	-	-	-	-	0
COc1cc(C(=O)N2CCc3ccccc32)ccc1OCc1c(C)noc1C	0	?	0	0	0	?
O=C(c1cc2ccccc2o1)N1CCN(CCOc2ccccc2)CC1	?	0	0	0	0	?
CCNC(=O)CC1C(=O)N(c2ccc(C)cc2)C(=O)N1Cc1ccc(C)cc1 (stereo unspecified)	0	-	-	-	-	0
CCC(Cc1ccccc1)NC(=O)Cn1ncc2c3ccccc3n(Cc3ccc(F)cc3)c2c1=O (stereo unspecified)	8.2µM	-	-	-	-	8.2µM
NS(=O)(=O)c1ccc(NC(=O)CN2CCCN(S(=O)(=O)c3ccc(F)cc3)CC2)cc1	0	?	0	0	0	0
COc1cccc(C(C)NC(=O)Nc2ccccc2Cl)c1 (stereo unspecified)	20.6µM	0	0	0	0	?
COc1ccc(CCN2C(=O)c3[nH]nc(-c4ccccc4O)c3C2c2cccc(OC)c2)cc1 (stereo unspecified)	?	-	-	-	-	18µM
O=C(NCC(c1cccnc1)N1CCN(c2ccccc2F)CC1)c1cccc(Cl)c1 (stereo unspecified)	21µM	?	0	?	0	16µM
COc1ccc(S(=O)(=O)N2CCCCCC2)cc1NC(C)C(=O)Nc1ccc(NC(C)=O)cc1 (stereo unspecified)	?	-	0	0	0	?
COCCCNc1ncnc2c1[nH]c1ccccc12	-	0	-	-	-	-
Cc1cccc(N2CCN(C(=O)C3CCN(S(=O)(=O)c4c(C)noc4C)CC3)CC2C)c1 (stereo unspecified)	8.2µM	21µM	0	0	0	9.2µM
SMILES	TDP1 cell CPT	ELG1 DNA repair	HT1080 IDH1KD tx	IL-1B inflam inh	HT1080NT lethal	TDP1 cell noCPT
COc1cccc(Cn2c(=O)cnc3cnc(Oc4ccccc4)nc32)c1	0	-	-	-	-	0
CCCc1nc(SCC(=O)Nc2cc(C)on2)c2ccccc2n1	?	26µM	0	?	0	?
O=C(N[C@@H]1CC[C@@H](CCn2cc(-c3ccccc3)nn2)O[C@@H]1CO)c1cnccn1	0	-	0	0	0	0
Cc1cc(OC(C)C(=O)N2CCN(CCc3ccccn3)CC2)ccc1Cl (stereo unspecified)	0	-	-	-	-	0
CC(C)(C)NC(=O)[C@@H]1CN(Cc2cccnc2)CCN1C[C@@H](O)C[C@@H](Cc1ccccc1)C(=O)N[C@H]1c2ccccc2C[C@H]1O	?	-	0	0	0	12µM!
O=C(NCc1ccco1)c1cc(-c2ccccc2)c(N2CCOCC2)s1	0	20.6µM	0	0	0	0
O=C(CCc1nc2ccccc2c(=O)[nH]1)NCc1ccco1	?	0	0	0	0	?
Oc1cccc(CN2CCN(c3ncc(Cc4ccccc4)cn3)CC2)c1	?	-	0	0	0	?
CSc1ccccc1OCc1cc(C(=O)NC(C)Cc2cccc(C)n2)no1 (stereo unspecified)	16µM	?	0	-57	0	13µM

Source: PubChem BioAssay
